Results on 24 compounds are retold here after PubChem BioAssay (NCATS).

Values joined by “and” are separate entries in the source; they are usually repeats but may differ in a detail not shown here. Identical values can stand only once. Inconclusive results are not listed. Entries that show only a call come without a potency. Unmarked numbers belong to inactive results. Active and inactive are the calls of the source. Calls follow the shape of the dose curve; as a rule, active = well fitted inhibition curve with a large enough effect; inconclusive = small, poorly fitted or top-dose-only effect; inactive = flat fitted curve, though single readings scatter.
Potency is read from the fitted curve at half-maximal effect.

In the test the test system is Zika virus NS2B-NS3 protease. The test is described as follows: Primary screen GU AMC qHTS for Zika virus inhibitors (AID 1347154). Also: nearly all actives have a fitted effect of over 70% in size. The following applies: Zika NS2B-NS3 unlinked protease, AMC fluorogenic substrate; series mostly up to 54.1 µM. The method, boiled down:
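Unlinked Zika NS2B hydrophilic domain/NS3 protease domain noncovalent complex (25 nM final) in 10 mM Tris-HCl pH 8.0, 0.01% Tween 20, with AMC peptide substrate. Fluorescence (ex 340, em 450 nm) change over 15 min, room temperature; percent inhibition fitted to 4-parameter Hill equation.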
(Quantitative high-throughput screening tests each substance at several concentrations.)
Turning to `C=C1c2cccc(O)c2C(O)=C2C(=O)[C@]3(O)C(O)=C(C(N)=O)C(=O)[C@@H](N(C)C)[C@@H]3[C@@H](O)[C@H]12`, the Potency is 3.98 µM (active) and 2.99 µM (active). The same measure, in the same setting: the result for `Cc1cn([C@H]2C[C@H](F)[C@@H](CO)O2)c(=O)[nH]c1=O` reads “inactive”; that for `CCN1CCN(C(=O)N[C@@H](C(=O)N[C@@H]2C(=O)N3C(C(=O)O)=C(CSc4nnnn4C)CS[C@H]23)c2ccc(O)cc2)C(=O)C1=O`, “inactive”.

Turning to `C[C@@]12C(=O)OC(=O)[C@]1(C)C1CCC2O1`, the Potency result was “inactive”. On to `CCC(C(=O)OCCOCCN(CC)CC)c1ccccc1` (centres undefined), for which the Potency result is “inactive”. On to `CCN(CC)CCOc1ccc2c(c1)C(=O)c1cc(OCCN(CC)CC)ccc1-2`, for which the Potency entry was “inactive”. Consider `COc1ccccc1N1CCN(CCCCNC(=O)c2ccc(-c3ccc(C(C)=O)cc3)cc2)CC1`, for which the Potency entry is “inactive”. Regarding `NCc1ccccc1Sc1ccccc1CO`, the Potency result was “inactive”. In the case of `CCCCN1C[C@H](O)[C@@H](O)[C@H](O)[C@H]1CO`, the Potency result is “inactive”. Take `CCN[C@@H]1C[C@H](N)[C@@H](OC2OC(CN)=CCC2N)[C@H](O)[C@H]1O[C@H]1OC[C@](C)(O)[C@H](NC)[C@H]1O` (some centres undefined): the activity change, negative = inhibition was -3.5% [at 0.59 µM]. On to `O=C(Oc1cccc2cccnc12)c1ccccc1`, for which the Potency entry is “inactive”. In the case of `COc1ccc(C(=O)c2ccccc2)c(O)c1`, the Potency result is “inactive”. For the compound `O=[N+]([O-])c1ccc(/C=N\O)o1`, the Potency entry is “inactive”. On to `C[C@]12CCC(=O)C=C1C=C[C@@H]1[C@@H]2CC[C@@]2(C)[C@H]1CC[C@@]21CCC(=O)O1`, for which the Potency entry is “inactive”. As for `C#C[C@]1(O)CC[C@H]2[C@@H]3CCc4cc(OC)ccc4[C@H]3CC[C@@]21C`, the Potency result is “inactive”. On to `NC(=O)C1(N2CCCCC2)CCN(CCCC(=O)c2ccc(F)cc2)CC1`, for which the Potency result was “inactive”.

In the case of `CN=C(N)NCCC[C@H](N)C(=O)O`, the Potency result is “inactive”.

Regarding `CCN1/C(=C/C=C/c2sc3ccccc3[n+]2CC)Sc2ccccc21`, the Potency result was “inactive”. Turning to `O[C@@H](c1cc(C(F)(F)F)nc2c(C(F)(F)F)cccc12)[C@H]1CCCCN1`, the Potency result is “inactive”.

In the case of `CC(C)(C)NC[C@H](O)COc1nsnc1N1CCOCC1`, the Potency result was “inactive”. In the case of `CC(=O)NC(=O)c1ccccc1O`, the Potency result is “inactive”. For `CC(C)(C)CC(C)(C)c1ccc(O)c(-n2nc3ccccc3n2)c1`, the Potency result is “inactive”.

Regarding `O=C(CCCN1CC=C(n2c(=O)[nH]c3ccccc32)CC1)c1ccc(F)cc1`, the Potency result was “inactive”. Take `CC(C)Nc1cccnc1N1CCN(C(=O)c2cc3cc(NS(C)(=O)=O)ccc3[nH]2)CC1`: the Potency result was “inactive”.
